For some assays here: Potency and affinity values are given separately.
How the values were obtained:
Parameters in all cases: scale not given: direction of the effect not stated beside the values
[1] = molecular target: Protein translocase subunit SecA (Escherichia coli (strain K12)) (UniProt P10408); assay: Assay to Identify E. coli SecA ATPase Inhibitors; assay type: functional; conditions: 30 µM
[2] = molecular target: T1, Ubiquitin-activating enzyme e1, putative (Leishmania donovani (strain BPK282A1)) (UniProt E9BSI1); assay: Leishmania donovani Ubiquitin Activating Enzyme (LdE1); assay type: functional; conditions: 30 µM
T1 sequence (whole entry): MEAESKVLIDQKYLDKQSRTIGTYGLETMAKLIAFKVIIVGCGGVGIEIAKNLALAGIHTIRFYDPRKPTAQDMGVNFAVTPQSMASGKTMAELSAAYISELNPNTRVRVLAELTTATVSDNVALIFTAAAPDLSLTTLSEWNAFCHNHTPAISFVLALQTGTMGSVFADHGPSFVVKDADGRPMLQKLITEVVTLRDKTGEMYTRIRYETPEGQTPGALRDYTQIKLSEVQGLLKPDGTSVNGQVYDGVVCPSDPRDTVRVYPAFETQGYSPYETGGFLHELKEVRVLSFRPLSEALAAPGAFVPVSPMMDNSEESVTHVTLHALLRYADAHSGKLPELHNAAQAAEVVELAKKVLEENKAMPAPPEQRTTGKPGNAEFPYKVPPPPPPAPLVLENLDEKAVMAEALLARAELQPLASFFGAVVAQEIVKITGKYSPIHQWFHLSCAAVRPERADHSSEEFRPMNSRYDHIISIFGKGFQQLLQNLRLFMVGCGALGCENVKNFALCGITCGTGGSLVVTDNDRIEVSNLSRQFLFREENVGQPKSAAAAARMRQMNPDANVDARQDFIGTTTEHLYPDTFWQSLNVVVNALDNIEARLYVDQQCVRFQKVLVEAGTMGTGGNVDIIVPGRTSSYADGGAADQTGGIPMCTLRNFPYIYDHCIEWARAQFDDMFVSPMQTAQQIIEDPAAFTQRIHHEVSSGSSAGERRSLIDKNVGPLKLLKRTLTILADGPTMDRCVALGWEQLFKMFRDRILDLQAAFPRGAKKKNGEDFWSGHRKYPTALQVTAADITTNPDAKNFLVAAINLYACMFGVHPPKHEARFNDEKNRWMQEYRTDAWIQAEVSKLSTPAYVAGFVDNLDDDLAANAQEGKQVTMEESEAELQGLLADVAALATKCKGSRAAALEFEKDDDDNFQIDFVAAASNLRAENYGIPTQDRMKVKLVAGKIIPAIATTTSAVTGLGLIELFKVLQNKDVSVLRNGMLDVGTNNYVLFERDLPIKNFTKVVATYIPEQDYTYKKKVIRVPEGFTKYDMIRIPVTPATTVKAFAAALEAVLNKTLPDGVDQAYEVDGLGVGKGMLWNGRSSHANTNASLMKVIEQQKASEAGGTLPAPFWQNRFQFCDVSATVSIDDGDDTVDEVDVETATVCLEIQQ

[3] = molecular target: AMP-activated protein kinase, AMPK (Homo sapiens) (UniProt P54646+O43741+P54619+Q9UGJ0+Q9Y478+Q13131+Q9UGI9); assay: AMP-dependent Kinase enzyme assay. An in vitro enzyme assay that detects ADP turnover that is directly proportional to AMPK activity. This uses naive AMPK that is activated during the assay with MK-8722; assay type: functional; conditions: 30 µM
[4] = molecular target: Sialic acid-binding Ig-like lectin 9 (Homo sapiens) (UniProt Q9Y336); assay: Hs-Siglec9 ALPHAscreen SOP 20170721; conditions: 10 µM
[5] = system: Trypanosoma cruzi; assay: Trypanosoma cruzi phosphomannomutase and mannose-1-phosphate guanylyltransferase assay; assay type: functional; conditions: 10 µM
[6] = molecular target: T2, Arginase-2, mitochondrial (Homo sapiens) (UniProt P78540); assay: in vitro enzyme assay to detect the production of urea directly proportional to the activity of Arginase II; assay type: functional; conditions: 33.3 µM; also: in the data most compounds retested in dose-response had high values
T2 sequence (whole entry): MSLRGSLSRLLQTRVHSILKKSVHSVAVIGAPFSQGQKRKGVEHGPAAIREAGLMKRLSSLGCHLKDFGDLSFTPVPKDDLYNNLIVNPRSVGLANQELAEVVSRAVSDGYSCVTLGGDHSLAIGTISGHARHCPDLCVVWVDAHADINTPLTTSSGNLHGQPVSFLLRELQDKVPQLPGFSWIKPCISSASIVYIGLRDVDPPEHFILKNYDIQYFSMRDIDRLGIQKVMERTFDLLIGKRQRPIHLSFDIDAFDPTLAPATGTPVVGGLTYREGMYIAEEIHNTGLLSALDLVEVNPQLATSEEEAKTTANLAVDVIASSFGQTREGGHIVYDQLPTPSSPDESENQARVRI

[7] = molecular target: T3, Proteasome subunit beta (Trypanosoma cruzi) (UniProt O96673); assay: Trypanosoma cruzi proteasome chymotrypsin-like activity (TcProtChymo) assay.; also: in the data most compounds retested in dose-response had high values; assay type: functional; conditions: 9.37 µM
T3 sequence (whole entry): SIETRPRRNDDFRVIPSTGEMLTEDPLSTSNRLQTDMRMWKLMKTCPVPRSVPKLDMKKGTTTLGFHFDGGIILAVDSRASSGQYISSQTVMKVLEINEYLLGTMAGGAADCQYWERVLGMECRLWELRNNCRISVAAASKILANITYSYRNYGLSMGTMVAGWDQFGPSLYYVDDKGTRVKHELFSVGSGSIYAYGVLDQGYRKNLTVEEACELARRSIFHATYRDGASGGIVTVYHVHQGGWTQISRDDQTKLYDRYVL

[8] = species on record: Homo sapiens; assay: To identify inhibition of the IFN signalling (Jak-Stat) pathway via expression of an eGFP reporter gene under the control of an IFN-stimulated response element (ISRE) containing MxA promoter.; assay type: functional; conditions: 30 µM
[9] = molecular target: T4, Tyrosyl-tRNA synthetase, putative (Trypanosoma cruzi (strain CL Brener)) (UniProt Q4DSP6); assay: Trypanosoma cruzi tyrosyl tRNA synthetase (TcYRS) _High Tyrosine SOP; assay type: functional; conditions: 30 µM; also: in the data most compounds retested in dose-response had high values
T4 sequence (whole entry): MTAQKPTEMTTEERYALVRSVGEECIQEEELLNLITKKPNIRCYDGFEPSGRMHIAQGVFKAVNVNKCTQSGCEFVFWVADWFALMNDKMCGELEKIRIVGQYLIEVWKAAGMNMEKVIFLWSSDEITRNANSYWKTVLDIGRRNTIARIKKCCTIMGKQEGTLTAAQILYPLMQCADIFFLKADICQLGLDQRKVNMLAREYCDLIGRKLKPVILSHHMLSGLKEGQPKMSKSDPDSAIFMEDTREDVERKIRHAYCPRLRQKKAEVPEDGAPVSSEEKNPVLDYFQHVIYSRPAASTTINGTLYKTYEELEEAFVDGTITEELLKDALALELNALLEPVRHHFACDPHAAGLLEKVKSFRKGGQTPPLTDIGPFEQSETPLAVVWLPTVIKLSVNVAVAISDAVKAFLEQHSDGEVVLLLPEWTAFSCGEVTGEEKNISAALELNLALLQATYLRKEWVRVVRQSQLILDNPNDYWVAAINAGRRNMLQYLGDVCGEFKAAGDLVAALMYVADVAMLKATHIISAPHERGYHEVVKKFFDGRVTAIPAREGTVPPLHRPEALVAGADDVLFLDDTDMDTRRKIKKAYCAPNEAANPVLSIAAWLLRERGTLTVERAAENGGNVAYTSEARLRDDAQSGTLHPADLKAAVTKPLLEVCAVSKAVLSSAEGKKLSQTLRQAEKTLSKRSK

[10] = molecular target: T4, Tyrosyl-tRNA synthetase, putative (Trypanosoma cruzi (strain CL Brener)); assay: Trypanosoma cruzi tyrosyl tRNA synthetase (TcYRS) SOP; assay type: functional; conditions: 30 µM
[11] = molecular target: Chromo domain-containing protein 1 (Saccharomyces cerevisiae (strain ATCC 204508 / S288c) (Baker's yeast)) (UniProt P32657); assay: ScCHD-1 Enzyme Inhibition Assay; assay type: functional; conditions: 30 µM; also: in the data most compounds retested in dose-response had high values
Sequence of Chromo domain-containing protein 1 (Saccharomyces cerevisiae (strain ATCC 204508 / S288c) (Baker's yeast)) (P32657 whole entry, the tested form may be a part): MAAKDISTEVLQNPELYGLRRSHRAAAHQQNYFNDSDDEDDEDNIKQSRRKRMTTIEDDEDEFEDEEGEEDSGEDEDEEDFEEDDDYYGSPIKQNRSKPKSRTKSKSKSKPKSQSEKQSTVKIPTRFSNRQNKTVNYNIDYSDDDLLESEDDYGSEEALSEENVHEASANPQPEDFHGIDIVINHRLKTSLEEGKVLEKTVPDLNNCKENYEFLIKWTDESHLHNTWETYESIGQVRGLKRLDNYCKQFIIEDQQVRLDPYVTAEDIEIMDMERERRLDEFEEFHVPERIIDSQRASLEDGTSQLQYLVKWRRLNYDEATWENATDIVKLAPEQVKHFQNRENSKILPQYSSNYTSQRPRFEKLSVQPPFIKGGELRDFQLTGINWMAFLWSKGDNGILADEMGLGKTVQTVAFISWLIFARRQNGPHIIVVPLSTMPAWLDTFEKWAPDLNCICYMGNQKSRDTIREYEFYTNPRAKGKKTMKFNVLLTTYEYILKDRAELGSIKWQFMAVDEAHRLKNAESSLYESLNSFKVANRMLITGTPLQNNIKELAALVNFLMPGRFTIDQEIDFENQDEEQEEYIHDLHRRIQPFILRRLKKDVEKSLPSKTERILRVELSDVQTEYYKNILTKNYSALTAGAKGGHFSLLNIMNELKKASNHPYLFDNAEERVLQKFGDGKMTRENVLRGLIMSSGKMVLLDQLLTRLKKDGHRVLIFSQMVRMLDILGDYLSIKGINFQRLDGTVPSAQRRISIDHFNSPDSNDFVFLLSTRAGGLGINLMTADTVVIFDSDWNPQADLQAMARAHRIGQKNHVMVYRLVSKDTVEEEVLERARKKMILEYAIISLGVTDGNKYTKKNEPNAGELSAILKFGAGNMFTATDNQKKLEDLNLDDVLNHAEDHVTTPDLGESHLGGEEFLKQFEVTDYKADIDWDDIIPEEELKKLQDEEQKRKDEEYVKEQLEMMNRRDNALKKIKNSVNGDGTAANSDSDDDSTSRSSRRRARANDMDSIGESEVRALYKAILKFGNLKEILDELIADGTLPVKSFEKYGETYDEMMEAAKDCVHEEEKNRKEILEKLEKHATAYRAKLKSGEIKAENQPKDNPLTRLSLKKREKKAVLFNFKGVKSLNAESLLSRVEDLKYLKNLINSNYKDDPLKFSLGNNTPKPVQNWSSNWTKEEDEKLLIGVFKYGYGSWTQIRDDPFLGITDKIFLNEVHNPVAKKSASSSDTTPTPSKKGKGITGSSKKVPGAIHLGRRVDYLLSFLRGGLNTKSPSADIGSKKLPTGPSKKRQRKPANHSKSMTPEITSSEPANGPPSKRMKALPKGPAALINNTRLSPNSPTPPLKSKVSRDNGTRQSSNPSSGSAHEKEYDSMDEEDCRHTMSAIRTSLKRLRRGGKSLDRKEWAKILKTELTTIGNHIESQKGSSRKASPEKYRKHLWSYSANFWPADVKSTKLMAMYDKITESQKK

Sequence of Sialic acid-binding Ig-like lectin 9 (Homo sapiens) (Q9Y336 whole entry): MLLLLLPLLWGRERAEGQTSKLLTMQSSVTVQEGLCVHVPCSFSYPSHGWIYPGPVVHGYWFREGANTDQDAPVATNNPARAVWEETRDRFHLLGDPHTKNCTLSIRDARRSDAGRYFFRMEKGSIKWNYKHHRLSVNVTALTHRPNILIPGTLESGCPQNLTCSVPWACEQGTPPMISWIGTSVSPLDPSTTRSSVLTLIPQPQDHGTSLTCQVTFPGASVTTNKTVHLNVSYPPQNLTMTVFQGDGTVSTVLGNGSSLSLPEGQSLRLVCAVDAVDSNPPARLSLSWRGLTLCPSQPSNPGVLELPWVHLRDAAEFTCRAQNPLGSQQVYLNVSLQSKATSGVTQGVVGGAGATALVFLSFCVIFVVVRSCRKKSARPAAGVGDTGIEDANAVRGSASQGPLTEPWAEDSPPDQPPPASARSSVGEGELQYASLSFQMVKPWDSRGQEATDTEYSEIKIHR
Sequence of Protein translocase subunit SecA (Escherichia coli (strain K12)) (P10408 whole entry): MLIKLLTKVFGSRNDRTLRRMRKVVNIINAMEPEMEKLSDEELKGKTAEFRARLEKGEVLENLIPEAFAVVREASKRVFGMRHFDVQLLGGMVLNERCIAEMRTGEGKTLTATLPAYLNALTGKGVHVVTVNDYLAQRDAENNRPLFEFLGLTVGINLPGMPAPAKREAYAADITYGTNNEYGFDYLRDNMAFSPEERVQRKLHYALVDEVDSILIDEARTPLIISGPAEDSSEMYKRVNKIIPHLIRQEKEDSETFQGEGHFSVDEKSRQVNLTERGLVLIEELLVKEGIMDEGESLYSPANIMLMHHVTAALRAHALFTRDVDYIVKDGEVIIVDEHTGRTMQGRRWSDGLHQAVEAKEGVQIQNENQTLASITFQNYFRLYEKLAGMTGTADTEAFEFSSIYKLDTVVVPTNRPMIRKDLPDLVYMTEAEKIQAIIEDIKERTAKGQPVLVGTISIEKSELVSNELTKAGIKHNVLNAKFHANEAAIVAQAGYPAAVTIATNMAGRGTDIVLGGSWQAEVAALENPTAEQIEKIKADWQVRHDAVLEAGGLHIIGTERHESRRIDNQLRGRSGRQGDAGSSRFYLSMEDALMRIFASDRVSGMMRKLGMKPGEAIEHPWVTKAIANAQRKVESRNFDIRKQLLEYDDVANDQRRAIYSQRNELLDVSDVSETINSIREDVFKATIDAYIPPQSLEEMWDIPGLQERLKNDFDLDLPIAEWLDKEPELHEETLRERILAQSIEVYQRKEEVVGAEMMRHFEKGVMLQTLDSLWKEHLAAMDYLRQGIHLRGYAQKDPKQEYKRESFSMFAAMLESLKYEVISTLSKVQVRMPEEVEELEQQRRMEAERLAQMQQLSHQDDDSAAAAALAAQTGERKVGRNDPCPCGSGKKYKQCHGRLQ

SMILES | Percent Effect [1] [%] | Percent Effect [2] [%] | Percent Effect [3] [%] | Percent Effect [4] [%] | Percent Effect [5] [%] | Percent Effect [6] [%] | Percent Effect [7] [%] | Percent Effect [8] [%] | Percent Effect [9] [%] | Percent Effect [10] [%] | Percent Effect [11] [%]
O=C(c1cccnc1O)N(Cc1ccsc1)CC1CCCO1 (configuration not stated) | 0.332 | 13.5 | -1.43 | 6.53 | 4.63 | 12.9 | 12.6 | 15.9 | 5.82 | 17.1 | -0.939
COc1ccc2c(c1)CCN(CCC(=O)O)CC2 | 0.2 | 16.2 | -5.1 | 15.3 | 1.74 | 1.91 | 13.6 | 6.58 | 5.82 | 17.1 | -1.92
Cc1nc(O)c2nnn(C[C@H]3CCCN3C(=O)CCC3CCCC3)c2n1 | -1.52 | -4.05 | 9.5 | -1.58 | -1.78 | -1.62 | 2.5 | -0.726 | -1.07 | -1.3 | 13.7
COc1ncccc1C(=O)NCC1Cc2ccccc2O1 (configuration not stated) | -0.887 | 5.48 | 2.87 | 0.0975 | -1.76 | 1.36 | 21.3 | -1.66 | 4.3 | 12.5 | -7.46
COc1cc2nc3n(c(=O)c2cc1OC)CCN(C)CC3 | -7.78 | 1.35 | 11.9 | 1.61 | -3.56 | -3.48 | 0.312 | 0.926 | 2.15 | 3.9 | -5.62
CCN(CC)C(=O)CN(C)C1CCc2ccccc21 (configuration not stated) | -0.321 | 18.4 | -0.859 | -2.93 | 3.57 | 3.83 | 18.7 | 11.3 | 8.33 | 21.9 | -9.79
CC(C)c1nnc2n1CCN(C(=O)c1ccc(CN(C)C)cc1)C2 | -3.27 | -2.6 | -13.6 | -5.41 | -2.84 | 1.47 | 12.5 | 22.6 | 0.952 | -2.35 | -18.4
CCn1ccnc1CN1CCN(CC(=O)NC(=O)NC2CC2)CC1 | -0.559 | 13.2 | 1.1 | 4.6 | 3.95 | 0 | 16.5 | -2.49 | 8.33 | 19.5 | -6.48
CC(O)CN1CCN(C(=O)c2cccc(CC#N)c2)CC1 (configuration not stated) | -0.303 | 23.4 | -4.34 | -2.88 | 0.749 | 3.92 | 12.7 | 27 | 6.8 | 2.44 | -4.3
CCCNCC1(O)CCCN(Cc2cccc(C)c2)C1=O (configuration not stated) | -3.44 | 0 | 3.08 | -2.93 | 1.57 | -1.82 | -2.66 | -21.7 | 3.23 | 5 | -1.9
CC(C)c1nc2n(n1)CC(NCc1nnc(-c3ccco3)o1)CC2 (configuration not stated) | -2.41 | 0 | -14.3 | -0.788 | 5.94 | 0.802 | -3.06 | -2.24 | 3.45 | 6.17 | -0.171
Cc1cnc(CN2CCCC(c3cc(C(N)=O)[nH]n3)C2)o1 (configuration not stated) | 1.3 | 24.3 | -15.7 | -4.2 | 0.472 | -16.8 | 17.1 | -3.25 | 5.42 | 18.5 | -9.23
Cc1nc(-c2ccco2)ccc1C(=O)N1CCCC1Cn1cccn1 (configuration not stated) | -2.79 | 1.27 | 3.11 | 2.49 | -0.513 | 3.66 | 13.4 | 7.74 | 4.17 | 0 | -8.65
O=C(NCc1ccco1)[C@H]1C[C@H]2OCC[C@H]2N(S(=O)(=O)C2CC2)C1 | -3.9 | 8 | -0.23 | 14.7 | -2.7 | -26.7 | 8.38 | -14 | -1.04 | 15 | -8.9
Cc1cc(N2CCN(Cc3ccc(C)o3)CC2)cc(C)n1 | -4.6 | 5.33 | -0.471 | 15 | 1.46 | 2.08 | 20.2 | 2.05 | 8.2 | 16.1 | -6.19
CC(=O)N(Cc1noc(C)n1)C1CCN(Cc2ccccc2C#N)C1 (configuration not stated) | -1.89 | 3.8 | 1.41 | 1.68 | 1.74 | 5.38 | 6.17 | -5.16 | 0 | 5.06 | 0.362
Fc1cccc(Oc2ccc(CNCC3CNc4ccnn4C3)cn2)c1 (configuration not stated) | -2.95 | 13 | -2.17 | 5.01 | 10.5 | 2.85 | 8.28 | 8.31 | 37.9 | 43.9 | -12.1
Cc1ncsc1C(=O)NCCn1nc(C2CCNC2)c2cccnc21 (configuration not stated) | -1.57 | -2.67 | 5.57 | 1.22 | 2.17 | 0.699 | 3.26 | -2.08 | 0 | 6.41 | 1.51
CNc1cc(C2CCCN2Cc2ccccc2C(=O)O)ccn1 (configuration not stated) | -4.24 | -6.76 | 3.65 | -0.354 | -1.19 | -0.696 | 7.33 | 7.54 | 8.6 | 11.7 | -11.7
COc1ncccc1C(=O)Nc1nc2c(s1)CN(S(=O)(=O)C1CC1)CC2 | -8.71 | 0 | 25.5 | -2.45 | -4.9 | 1.82 | 29.8 | 21.4 | 3.23 | 5 | 102
CN(Cc1nnc(C2CC2)n1C)C1CCN(Cc2ccon2)C1 (configuration not stated) | -1.9 | 21.6 | -11.6 | -5.53 | -2.17 | -10 | 12.6 | 7.46 | 5.42 | 11.1 | -7.81
Nc1nccc(NCc2cc3n(n2)CCCN(C2CCCCC2)C3)n1 | -1.87 | 13.7 | -1.77 | 1.73 | -0.198 | -1.2 | 24.4 | 2.07 | 9.38 | 23.5 | -4.35
